Measurements: PubChem BioAssay
Entries with a potency or affinity are not part of this list. Unmarked numbers belong to inactive results.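 Rule for the calls: active = a fitted half-maximal concentration no higher than twice the top valid tested dose, with signal falling as cells die; inconclusive = flat curve between -70% and -30%, or poor fit; inactive = the rest, including signal rising instead of falling.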

Assay: HeLa cell cytotoxicity, dose response, cytotoxicity control, ATP luminescence, cherry-pick samples (AID 687004);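 note: 0% = neutral control median and -100% = staurosporine 10 µM control median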
Conditions: HeLa viability, ATP luminescence (CellTiter-Glo), 48 h; series mostly up to 26 µM; activity change, negative = cytotoxicity: at the top concentration

Compared with `COCCNC(=O)C[C@H]1CC[C@@H]2[C@H](COC[C@H](O)CN2S(=O)(=O)c2ccccc2C)O1`, `CNC(=O)C[C@@H]1CC[C@H]2[C@@H](COC[C@H](O)CN2C(=O)Nc2ccc3c(c2)OCO3)O1` is lower in “activity change, negative = cytotoxicity” value: 1.69% for the first, 1.18% for the second.

Going from `COc1ccccc1NC(=O)N[C@H]1CC[C@@H](CCn2cc(-c3ccccc3OC)nn2)O[C@@H]1CO` to `O=C(N[C@H]1CC[C@@H](CCn2cc(-c3ccccc3)nn2)O[C@@H]1CO)c1cnccn1`, the “activity change, negative = cytotoxicity” value rises from 16.1% to 19%.

First: CC(C)NC(=O)Nc1ccc2c(c1)C(=O)N([C@H](C)CO)C[C@@H](C)[C@H](CN(C)C(=O)Nc1ccccc1)OCCCC[C@@H](C)O2
Second: C[C@@H]1CN([C@H](C)CO)C(=O)c2cc(NC(=O)Nc3cccc4ccccc34)ccc2O[C@@H](C)CCCCO[C@@H]1CN(C)Cc1ccc2c(c1)OCO2
The “activity change, negative = cytotoxicity” value of the first is higher: 8.83% for the first, 2.23% for the second.

First: CCCNC(=O)N1C[C@@H](O)COC[C@H]2O[C@H](CC(=O)N3CCN(C)CC3)CC[C@@H]21
Second: CC(C)NC(=O)NCC[C@@H]1CC[C@@H](NC(=O)CN(C)C)[C@@H](CO)O1
The “activity change, negative = cytotoxicity” value of the first is lower: -0.401% for the first, 4.82% for the second.

Going from `CCS(=O)(=O)NCC[C@@H]1CC[C@@H](NS(=O)(=O)c2cccc(F)c2)[C@@H](CO)O1` to `O=C(NCC[C@H]1CC[C@@H](NS(=O)(=O)c2ccc(F)cc2)[C@H](CO)O1)c1ccc2c(c1)OCO2`, the “activity change, negative = cytotoxicity” value falls from 4.14% to -2.62%.

Going from `CO[C@@H]1CN(C)C(=O)c2ccc(NC(=O)C3CC3)cc2OC[C@H](C)N(Cc2ccc(F)cc2)C[C@H]1C` to `O=C(Nc1ccc(F)cc1)N1C[C@@H]2[C@H](c3ccccc31)[C@H](CO)N2Cc1cocn1`, the “activity change, negative = cytotoxicity” value falls from 16% to 6.04%.

Compared with `CC=Cc1ccc2n(c1=O)C[C@@H]1[C@@H](CO)[C@H](C(=O)N3CCCCC3)N(Cc3ccccc3)[C@H]21` (mixture of isomers), `CC(=O)N1[C@@H](CO)[C@H](c2ccc(-c3ccccc3)cc2)[C@@H]1CNC(=O)C1CC1` is lower in “activity change, negative = cytotoxicity” value: 30% for the first, -3.26% for the second.

Going from `CCC(=O)N(C)C[C@H]1Oc2cc(C#CC(C)(C)O)ccc2S(=O)(=O)N([C@H](C)CO)C[C@@H]1C` to `C[C@H](CO)N1C[C@H](C)[C@@H](CN(C)C(=O)c2cccc(F)c2)Oc2cc(-c3cncnc3)ccc2S1(=O)=O`, the “activity change, negative = cytotoxicity” value falls from 17.6% to 8.45%.

Going from `CCC(=O)N[C@H]1C=C[C@@H](CC(=O)OC)O[C@@H]1CO` to `O=C(C[C@@H]1C=C[C@@H](NC(=O)C2CCC2)[C@H](CO)O1)NC1CCC1`, the “activity change, negative = cytotoxicity” value falls from 2.92% to -4.39%.

Going from `C[C@@H]1CN([C@@H](C)CO)C(=O)CCCn2nncc2CO[C@H]1CN(C)Cc1cccc(C(F)(F)F)c1` to `CCCNC(=O)N(C)C[C@@H]1Oc2ncc(C#CCc3ccccc3)cc2C(=O)N([C@@H](C)CO)C[C@@H]1C`, the “activity change, negative = cytotoxicity” value rises from -6.94% to -0.839%.

Compared with `C[C@H](CO)N1C[C@H](C)[C@H](CN(C)C(=O)Nc2cccc3ccccc23)Oc2ccc(NC(=O)Nc3ccccc3)cc2C1=O`, `CCCNC(=O)N(C)C[C@@H]1Oc2ncc(C#CC3CCCCC3)cc2C(=O)N([C@H](C)CO)C[C@@H]1C` is lower in “activity change, negative = cytotoxicity” value: 15.4% for the first, 12.7% for the second.

First: Cc1ccc(C)c(NC(=O)C2CCCN2C(=O)NC2CCCCC2)c1 (centres undefined)
Second: O=C(NC[C@H]1[C@@H](c2ccccc2)[C@@H](CO)N1C(=O)C1CCC1)NC1CCCC1
The “activity change, negative = cytotoxicity” value of the first is higher: 21.7% for the first, 0.183% for the second.

Compared with `O=C(C[C@H]1CC[C@H](NC(=O)Nc2ccc(C(F)(F)F)cc2)[C@H](CO)O1)NCc1cccc(F)c1`, `CCC(=O)N1[C@H](CO)[C@H](c2ccccc2)[C@H]1CN(CC)C(=O)c1cccc(F)c1` is higher in “activity change, negative = cytotoxicity” value: 13.5% for the first, 74.6% for the second.

Compared with `O=C(CSc1ncnc2c1cnn2-c1ccc(F)cc1)NC1CCCC1`, `Cc1nnc(NC(=O)CSc2ncnc3c2cnn3-c2ccccc2C)s1` is lower in “activity change, negative = cytotoxicity” value: 14.7% for the first, 8.29% for the second.

For `CC(=O)NC[C@@H]1[C@@H](c2ccc(C3=CCCC3)cc2)[C@@H](CO)N1C(=O)NC(C)C`, the “activity change, negative = cytotoxicity” value was 19.9%.

First: C[C@@H]1CN([C@H](C)CO)C(=O)c2cc(NS(=O)(=O)c3ccccc3)ccc2O[C@H]1CN(C)C(=O)NC1CCCCC1
Second: C[C@@H]1CCCCO[C@@H](CN(C)Cc2ccc3c(c2)OCO3)[C@@H](C)CN([C@H](C)CO)C(=O)c2cc(NS(=O)(=O)c3ccc(F)cc3)ccc2O1
The “activity change, negative = cytotoxicity” value of the first is lower: 2.13% [at 23.5 µM] for the first, 7.71% [at 23.5 µM] for the second.

Compared with `CO[C@H]1CN(C)C(=O)c2cc(NC(=O)C3CCOCC3)ccc2OC[C@@H](C)NC[C@H]1C`, `CNC(=O)C[C@H]1CC[C@H]2[C@H](COc3ccc(NC(=O)c4cc(C)on4)cc3C(=O)N2C)O1` is lower in “activity change, negative = cytotoxicity” value: 11.3% [at 23.5 µM] for the first, 1.2% [at 23.5 µM] for the second.

For `CCc1ccc(NC(=O)C2NC(=O)CC2c2ccccc2)cc1` (centres undefined), the “activity change, negative = cytotoxicity” value was 8.22% [at 42 µM].
